# Source: PubChem BioAssay AID720651 (The Scripps Research Institute Molecular Screening Center, 2013)
# Some of the results follow. The source made the active and inactive calls. The rule behind the calls is not given here.
# Experiment: binds r(CAG) RNA repeats in late stage dose response, late-stage follow-up, biochemical, fluorescence, dose response, powder samples (AID 720651)
# Conditions: r(CAG) RNA TO-PRO-1 dye displacement
smiles,measurement,value
O=C1CC(=O)N(Cc2ccccc2)C(=O)N1CCCCCCN1C(=O)CC(=O)N(Cc2ccccc2)C1=O,IC50,1440 nM (active)
